Hits are enriched below; roughly 2.1% of the tested compounds scored in any of these assays.
KKLEB tox: reduces viability of KKLEB cystic fibrosis airway cells; KKLEB CF airway cells viability, ATPlite luminescence, overnight; active compounds read low; cells stimulated with P. aeruginosa culture filtrate; activity change (cytotoxicity), % at 5 µM; actives 0.36% (n = 360,000);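 active means corrected activity change at or below -50% at 5 µM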
CF NFkB inh: inhibitors of cystic fibrosis induced NF-kB | AID 588850 | KKLEB NF-kB-GFP reporter, PAF-induced, GFP fluorescence overnight | inhibition, % at 5 µM | actives 0.86% (n = 360,000);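 active means at least 50% inhibition at 5 µM, scaled per plate between neutral and stimulator controls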;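 further: PAF is a Pseudomonas aeruginosa culture filtrate used as stimulus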
HIF-2a inh: HIF-2a inhibition | 786-0 RCC cells HIF-2a reporter, luciferase luminescence, overnight | actives 0.72% (n = 360,000) | inhibition, % at 18.8 µM;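 active means inhibition of the luminescence signal of 40% or more relative to plate controls, in a single-dose primary screen at 18.75 µM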
EWS-Fli block: blocks EWS/Fli oncoprotein-driven transcription; A673 NR0B1-luciferase reporter, viability-normalised; inhibition, % at 12.6 µM; actives 0.67% (n = 350,000); AID 651661;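 active means mean inhibition of at least 50% after viability correction, with every replicate also passing that limit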;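 further: firefly luciferase signal divided by Alamar Blue viability fluorescence both relative to DMSO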
PAX8 inh HTS: lowers PAX8-driven luciferase in RMG-I cells. RMG-I TPO-luciferase reporter, SteadyGlo, 24 h. inhibition, % at 12.6 µM. actives 1.2% (n = 360,000). AID 652154;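 active means mean replicate inhibition at least 60% with every replicate also reaching 60%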;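 further: luciferase light reporting Pax8 driven TPO promoter activity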
Numbers stand for hits; – = inactive; ? = inconclusive; · = no result given.

SMILES	KKLEB tox	CF NFkB inh	HIF-2a inh	EWS-Fli block	PAX8 inh HTS
CCOC(=O)c1ccc(N2C(=O)C=CC2=O)cc1	–	–	95	·	·
O=[N+]([O-])c1cccc(-c2nnc(-c3ccccc3)o2)c1	–	–	–	–	–
C[C@H](CO)N1C[C@H](C)[C@H](CN(C)C(=O)Nc2ccc(C(F)(F)F)cc2)Oc2c(NC(=O)CCCCCC(=O)Nc3ccccc3N)cccc2C1=O	·	·	·	–	–
COc1ccc(NC(=O)N(C)C[C@@H]2Oc3ccc(NC(=O)Nc4ccc5c(c4)OCO5)cc3C(=O)N([C@H](C)CO)C[C@@H]2C)cc1	·	·	·	–	·
OC(COC(c1ccccc1)c1ccccc1)CN1CCOCC1 (stereo unspecified)	–	–	–	–	–
CCOc1ccc(C2NC(=O)NC(C)=C2C(=O)OCc2ccccc2)cc1 (stereo unspecified)	–	–	–	–	–
Cc1ccc(S(=O)(=O)n2c(N)nc3ccccc32)cc1	–	–	–	–	–
C[C@@H]1CCCCO[C@H](CN(C)Cc2ccc3c(c2)OCO3)[C@@H](C)CN([C@@H](C)CO)C(=O)c2cc(NS(=O)(=O)c3ccc(Cl)cc3)ccc2O1	·	·	·	?	114.0
Cc1ccc(S(=O)(=O)N(C)C[C@H]2OCCCC[C@H](C)Oc3ccc(NS(=O)(=O)c4ccc(Cl)cc4)cc3C(=O)N([C@H](C)CO)C[C@@H]2C)cc1	·	·	·	–	81
COc1cccc(N2CCN(C(=O)c3ccc(CS(=O)c4ccc(C)cc4)o3)CC2)c1 (stereo unspecified)	–	–	–	–	66.2
COc1ccc(C(=O)Nc2ccc3c(c2)C(=O)N(C)C[C@@H](OC)[C@H](C)CN(C)[C@H](C)CO3)cc1	·	·	·	–	–
C[C@H](CO)N1C[C@H](C)[C@@H](CN(C)CC2CCCCC2)OCCCC[C@H](C)Oc2ccc(NC(=O)Nc3cccc4ccccc34)cc2C1=O	·	·	·	–	–
COC(=O)C[C@H]1CC[C@@H]2[C@H](COc3ccc(NC(=O)c4cccc(Cl)c4)cc3C(=O)N2C)O1	·	·	·	–	–
COc1ccc(CN(C)C[C@@H]2OCCCC[C@H](C)Oc3ccc(NC(=O)Nc4ccc(C(F)(F)F)cc4)cc3C(=O)N([C@@H](C)CO)C[C@@H]2C)cc1	·	·	·	83	–
Cc1cccc(C)c1-n1nnnc1-c1nc2cc(Br)ccc2[nH]c1=O	·	·	–	–	–
C[C@H]1CN([C@@H](C)CO)C(=O)c2cccc(N(C)C)c2O[C@@H]1CN(C)Cc1ccc(C(=O)Nc2ccccc2N)cc1	·	·	·	–	–
C[C@@H]1CN([C@H](C)CO)C(=O)c2cc(NC(=O)Nc3ccc(F)cc3)ccc2O[C@H]1CN(C)Cc1ccc(C(F)(F)F)cc1	·	·	·	–	68
C=CC(=O)Nc1cccc(N(C)c2ccnc(Nc3ccc(N4CCN(C)CC4)cc3)n2)c1	–	61.0	–	·	·
C[C@H](CO)N1C[C@H](C)[C@@H](CN(C)Cc2ccc(C(F)(F)F)cc2)OCCCC[C@H](C)Oc2ccc(NC(=O)Nc3ccc4c(c3)OCO4)cc2C1=O	·	·	·	–	–
COc1ccccc1NC(=O)N1CCC(C(=O)c2ccc(F)cc2)CC1	–	–	–	·	·
COc1ccc2c3c(n(C)c2c1)[C@@H](CO)N(C(=O)CC1CC1)CC31CN(Cc2ccccc2)C1	·	·	·	–	–
COC(=O)c1ccccc1NC(=O)c1nc(S(=O)(=O)Cc2ccccc2)ncc1Cl	-95.1	95.7	–	62.9	–
CCN1CCN(CC(=O)N2N=C(c3cccs3)CC2c2ccc(OC)c(OC)c2)C(=O)C1=O (stereo unspecified)	–	–	–	–	–
COc1ccc2cc(C)c3nnc(SCC(=O)Nc4nc(-c5ccccc5)cs4)n3c2c1	-52.2	–	–	·	·
Cc1noc(C)c1NC(=O)Nc1ccc2c(c1)C(=O)N([C@H](C)CO)C[C@H](C)[C@H](CN(C)Cc1ccc(C(=O)O)cc1)O2	·	·	·	–	·
SMILES	KKLEB tox	CF NFkB inh	HIF-2a inh	EWS-Fli block	PAX8 inh HTS
O=C(NC1CCCc2ccccc21)C1CCN(S(=O)(=O)c2cccc(C(F)(F)F)c2)CC1 (stereo unspecified)	–	–	–	–	69.6
Cc1cccc(/C=C2/Sc3ccc(C(=O)NCCCN4CCOCC4)cc3NC2=O)c1	–	–	–	–	–
Cc1ccc(S(=O)(=O)Nc2ccccc2C(=O)Nc2nc(-c3ccc(F)cc3)cs2)cc1	-58	–	–	–	77
CCOC(=O)C1=C(c2ccccc2)NC(=O)NC1c1ccc(O)c(Cl)c1 (stereo unspecified)	–	–	–	68.2	69.6
O=C(CCN1C(=O)/C(=C/c2ccccc2F)SC1=S)NCCc1ccc(O)cc1	–	–	–	·	–
CCC(C)C(NC(=O)CCC(=O)OCC(=O)[C@@]1(O)CCC2[C@@H]3CCC4=CC(=O)C=C[C@]4(C)C3[C@@H](O)C[C@@]21C)C(=O)O (stereo partly specified)	–	74	–	–	–
CCCOc1ccc(-c2cc3onc(-c4ccccc4)c3c(=O)n2C)cc1	–	–	–	62	–
CCOC(=O)/C=c1\s/c(=C\c2ccccc2C)c(=O)n1CC(=O)NCc1ccc2c(c1)OCO2	-58	–	–	–	–
CC(=O)c1c(C(C)=O)c(C)n(-c2cccc([N+](=O)[O-])c2)c1C	–	–	–	·	–
CC(=O)N[C@@H]1CC[C@H](CC(=O)NCc2ccc(Cl)cc2)O[C@H]1CO	·	·	·	–	–
C[C@@H]1CCCCO[C@@H](CN(C)S(=O)(=O)c2cccs2)[C@H](C)CN([C@H](C)CO)C(=O)c2cc(NC(=O)Nc3ccc(C(F)(F)F)cc3)ccc2O1	·	·	·	–	80
NCCCn1c(C(=O)c2cc(Cl)c(N)c(Cl)c2)c2ccc([N+](=O)[O-])cc2[n+]1[O-]	–	–	–	54.9	69.6
Cc1ccc(NN2C(=O)C=C(c3ccccc3)C2=O)cc1	–	–	–	63	–
COc1cccc(NC(=O)Nc2cccc(C(=O)O)c2)c1	–	–	81	75	80
O=C(C[n+]1ccccc1)c1ccc(-c2ccccc2)cc1	–	–	–	–	–
NS(=O)(=O)c1ccc(CCNC(=O)c2ccncc2)cc1	–	–	–	–	–
C[C@@H]1CN([C@H](C)CO)C(=O)Cc2cc(NS(=O)(=O)c3cccs3)ccc2O[C@H]1CN(C)S(=O)(=O)c1ccc(F)cc1	·	·	·	–	–
COCCCOc1cc(NCc2ccccc2)c2ncn(C(C)C)c2c1	–	–	–	–	–
O=C(Cc1ccccc1)N1CC2(C1)[C@@H](c1ccccc1)[C@@H](CO)N2C(=O)Cc1ccccc1	·	·	·	–	·
C[C@]12C=CC(=O)C=C1CC[C@@H]1C2[C@@H](O)C[C@@]2(C)C1CC[C@]2(O)C(=O)COC(=O)CCC(=O)O (stereo partly specified)	–	74	–	–	–
CC(=O)OCC(=O)C1(O)CCC2C3CCC4=CC(=O)C=CC4(C)C3C(O)CC21C (stereo unspecified)	–	75	–	–	–
CC12CCC(=O)C=C1CCC1C2CCC2(C)C1CCC2(O)C(=O)CO (stereo unspecified)	–	–	–	–	–
O=c1oc2ccccc2cc1-c1ccc(O)cc1	–	–	–	–	–
O=C(O)CN1C(=O)C=CC1=O	–	–	–	–	–
C[C@@H](O)C#Cc1ccc([C@H]2[C@@H](CO)N3CCCCN(S(=O)(=O)Cc4ccccc4)C[C@@H]23)cc1	·	·	·	–	–
CCOC(=O)N1CCN(c2c(NCc3ccc(Cl)cc3)c(=O)c2=O)CC1	–	–	–	52	–

Source: PubChem
